Compounds with a hit are over-represented: about 3.5% of the library has one in this group of screens.
GPR151 activ: activates the human receptor GPR151; activation, % at 11.2 µM; Q8TDV0; AID 1508602; 1% of 650,000 active; PathHunter beta-arrestin GPR151 cells, luminescence; in the data active means activation above about 4.9%;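 further: 0% = median of compound wells and 100% = cells with positive control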
Target sequence (Q8TDV0 whole entry, looked up): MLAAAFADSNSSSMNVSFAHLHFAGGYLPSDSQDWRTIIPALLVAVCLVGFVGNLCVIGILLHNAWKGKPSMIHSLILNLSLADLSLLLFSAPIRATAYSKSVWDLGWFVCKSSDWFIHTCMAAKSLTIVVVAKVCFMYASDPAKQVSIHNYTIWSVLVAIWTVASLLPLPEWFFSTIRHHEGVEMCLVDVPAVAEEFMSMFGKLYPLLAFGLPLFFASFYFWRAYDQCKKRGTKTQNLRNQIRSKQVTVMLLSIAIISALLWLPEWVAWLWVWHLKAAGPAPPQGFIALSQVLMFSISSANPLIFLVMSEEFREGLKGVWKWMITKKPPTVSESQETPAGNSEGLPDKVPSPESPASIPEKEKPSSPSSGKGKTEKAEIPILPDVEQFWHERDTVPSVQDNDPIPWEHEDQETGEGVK
MITF primary: inhibitors of human MITF; AlphaScreen MITF homodimerization, bead proximity signal; inhibition, % at 2.6 µM; O75030; AID 1259374; 0.91% of 650,000 active; in the data active means inhibition above about 50%;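 further: 0% = vehicle wells with protein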
TEAD-YAP block: TEAD-YAP interaction inhibition | HEK-TIYL cells, TEAD-Gal4/YAP UAS-luciferase luminescence | inhibition, % at 9.12 µM | 1.4% of 640,000 active; in the data active means inhibition above about 32%;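 further: 0% = median of test compound wells and 100% = reference inhibitor wells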
FBW7 activator: activators of human E3 ligase FBW7. Q969H0. 0.13% of 650,000 active. normalized activity (activation), % at 26.1 µM. AlphaScreen FBW7–phospho-cyclin E peptide binding, activator screen. AID 1259310; in the data active means normalized activity above about 1.9%;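 further: purified mutant Fbw7 with reduced substrate affinity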
GPR151 confirm: confirmation of human GPR151 activators; 6,700 tested, under 10 active; GPR151 PathHunter beta-arrestin cells, luminescence, 90 min; % of EA-reagent control over plate median; shares compounds with GPR151 activ; activation, % at 11.2 µM;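 active means mean percent activation across replicates above the confirmation screen cutoff of 4.91%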
GPR119 ag: GPR119 activation, counter-screen for GPR151 activators. shares compounds with GPR151 activ. GPR119 PathHunter beta-arrestin cells, luminescence, 90 min; 0 = compound-well median, 100 = enzyme-acceptor control. activation, % at 11.2 µM. 0.3% of 6,700 active;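 active means mean percent activation in the counterscreen above 29.09%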;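 further: counterscreen on off-target GPR119 to flag nonselective hits from the GPR151 activator screen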
* marks the source's active call; other numbers are inactive results; / = no result shown.

SMILES	GPR151 activ	MITF primary	TEAD-YAP block	FBW7 activator	GPR151 confirm	GPR119 ag
CSCCC(NC(=O)c1ccccc1)C(=O)OCC(=O)Nc1ccc(Br)cc1 (stereo not drawn)	0	0	-1	0	/	/
CCN(CC)CCN(C)Cc1ccccc1C	5.0*	9	3	0	0	0
O=C1C(=O)N(c2cccc(C(F)(F)F)c2)C(c2ccccc2[N+](=O)[O-])/C1=C(/O)c1ccccc1 (stereo not drawn)	0	4	5	0	/	/
Cc1cc(/C=C2\C(=O)NC(=O)N(c3ccc(F)cc3)C2=O)c(C)n1C1CC1	-1	3	-3	0	/	/
COc1ccc(CNc2ccc(Br)cn2)cc1	1	3	-65	0	/	/
O=C(NC1CCN(C(=O)Nc2cccc(F)c2)CC1)c1cccc(F)c1	0	-2	8	0	/	/
COc1ccc(C2CC(=O)N3CN(Cc4ccccc4)CSC3=C2C#N)cc1 (stereo not drawn)	5.8*	8	6	0	-1	-12
O=C(Cn1cc(C(=O)c2ccc(F)cc2)c(=O)c2ccccc21)Nc1ccc2c(c1)OCO2	0	2	-6	0	/	/
CS(=O)(=O)N(CC(=O)N1CCC(C(N)=O)CC1)c1ccc(Oc2ccccc2)cc1	5.0*	-2	-8	0	-1	-6
Cc1ccccc1NC(=O)C(=O)NCCN1CCOCC1	0	-8	-20	0	/	/
COc1ccc(NC(=O)C(=O)NNC(=O)c2cccc(OC)c2)cc1	6.1*	-6	-3	0	0	4
CC(=O)Nc1nnc(SCC(=O)Nc2cc(Cl)ccc2C)s1	3	-1	24	0	/	/
CN(C)c1ccc(/C=C/CN2CCCCCC2)cc1	4.9*	30	5	0	-1	-1
COc1cccc(NC(=O)NNC(=O)c2cc3occc3[nH]2)c1	5.0*	9	0	0	0	9
O=c1c2c3c(sc2[nH]c(=S)n1-c1ccccc1)CN(Cc1ccccc1)CC3	5.3*	2	9	0	0	-6
OCC1(CCOc2ccccc2)CCN(Cc2c[nH]c3ccccc23)CC1	1	-6	1	0	/	/
Cc1cccc(OCc2nn3c(-c4ccc(F)cc4)nnc3s2)c1	-1	0	-1	0	/	/
O=C(NC1c2ccccc2Oc2ccccc21)c1ccncc1	-1	4	-6	0	/	/
CC(C)(C)C(=O)N1CCc2nc3ccccn3c(=O)c2C1	6.8*	-4	3	0	0	-5
O=C(Nc1cccc2ccccc12)c1ccc(NC(=O)c2cc([N+](=O)[O-])ccc2Br)cc1	0	20	14	1	/	/
O=C(COc1ccccc1Cl)N/N=C\C=N/NC(=O)COc1ccccc1Cl	12*	0	-3	0	0	14
O=C(O)c1nccnc1C(=O)NCc1ccccc1	0	8	1	0	/	/
COC(=O)c1ccc(/C=C2/C(=O)NN(c3ccc(C)c(C)c3)C2=O)cc1	5.2*	13	-1	0	0	0
COc1ccc(OC)c(Nc2nc(-c3ccc(F)cc3)cs2)c1	1	-16	-13	0	/	/
Cc1ccc(SC2CC(=O)N(c3ccc(F)cc3F)C2=O)cc1 (stereo not drawn)	9.8*	-8	0	0	-1	-5
SMILES	GPR151 activ	MITF primary	TEAD-YAP block	FBW7 activator	GPR151 confirm	GPR119 ag
C=CCSc1ncnc2sc(C)c(C)c12	5.3*	6	0	0	0	5
COc1ccc(NS(=O)(=O)c2ccc3c(c2)C(=O)c2cc(S(=O)(=O)Nc4ccc(OC)cc4)ccc2-3)cc1	2	15	-7	0	/	/
N#CCC(=O)Nc1ccc(C(=O)O)cc1	3	7	-6	0	/	/
CC(C)Sc1nc(-c2ccco2)nc2c1c(=O)n(C)c(=O)n2C	2	-7	-6	0	/	/
CCOc1ccc(C(=O)N2CCc3cc(OC)c(OC)cc3C2COc2ccc([N+](=O)[O-])cc2)cc1OCC (stereo not drawn)	1	18	1	0	/	/
O=C(COc1ccc(Cl)cc1Cl)NC1CC2CCC1C2 (stereo not drawn)	5.3*	-4	-6	1	0	9
Cc1ccc(NC(=O)CN2C(=O)N/C(=C\c3ccc(-c4cccc(C(=O)O)c4)o3)C2=O)cc1	0	7	2	0	/	/
CC1(C)[C@H]2CC=C(CN3CCC(n4nccc4NC(=O)CCOc4ccccc4)CC3)[C@@H]1C2	5.3*	2	7	0	0	4
COc1cc(CNCC(C)C)cc(Cl)c1OC	0	20	2	1	/	/
CCC(C)NC(=O)CN(c1cccc(C(F)(F)F)c1)S(C)(=O)=O (stereo not drawn)	0	-3	3	0	/	/
CC(C)N(CCNc1nc(Nc2ccccn2)nc2c1ncn2C1CCCCC1)C(C)C	6.4*	2	16	0	0	-13
CCCC1CCc2c(sc(NS(=O)(=O)c3ccc(NC(C)=O)cc3)c2C(N)=O)C1 (stereo not drawn)	10*	6	1	0	0	-9
COc1ccccc1/C=C/CN1CCNC(=O)C1CC(=O)N1CCCO1 (stereo not drawn)	0	13	6	0	/	/
CC(C)C[C@H]1C(=O)N2CCN(C(=O)c3cccc(F)c3F)C[C@@H]2C(=O)N1C	6.6*	11	3	1	0	14
CCOc1ccc(CN(C(=O)c2cccs2)C2CCS(=O)(=O)C2)cc1 (stereo not drawn)	6.8*	5	-9	0	0	9
COc1cc(CCN2C(=O)N[C@@H](c3cccc(C(F)(F)F)c3)C(C(C)=O)=C2C)cc(OC)c1OC	0	-27	/	0	/	/
O=C(c1cc2ccccc2oc1=O)N(Cc1ccc2c(c1)OCO2)CC1CCCO1 (stereo not drawn)	7.3*	7	6	0	1	7
COc1ccc(CN(CC2CCCO2)C(=O)c2cc3ccccc3oc2=O)cc1OC (stereo not drawn)	1	4	9	0	/	/
CCCCn1cnc2sc3c(c2c1=O)CCC(C)C3 (stereo not drawn)	2	-6	-52	0	/	/
CC(=O)NC1=NC(=O)/C(=C/c2ccc(OCc3ccc([N+](=O)[O-])cc3)cc2)S1	5.0*	17	1	0	0	-4
CC(NC(=O)c1nccc2ccccc12)c1nc(-c2ccc(Cl)cc2)n[nH]1 (stereo not drawn)	-1	-4	-1	0	/	/
Cc1nc(NCC2CC2)sc1-c1ccn(-c2cccc(F)c2)n1	5.8*	0	9	0	0	-2
COc1cc(NC(=O)c2cc(Br)ccc2Cl)ccc1N1CCCC1=O	5.0*	10	9	0	1	8
CC1=C(C(=O)N2CCC(CCC(=O)N(C)Cc3ccccc3)CC2)OCCO1	-1	-1	-12	0	/	/
CCOC(=O)C1=C(N)OC2=C(C(=O)CC(C)(C)C2)C1c1ccc(Cl)c(Cl)c1 (stereo not drawn)	0	-2	-7	0	/	/
